# Assay results as given in PubChem BioAssay AID651820 (National Center for Advancing Translational Sciences (NCATS), 2012).
# In all, about 340,000 compounds went through this assay and about 12,000 (3.5%) were called active. Inconclusive results (about 18%) are left out. Calls follow the shape of the dose curve; as a rule, active = well fitted inhibition curve with a large enough effect; inconclusive = small, poorly fitted or top-dose-only effect, or another doubt; inactive = no such curve, though single readings can be large or run the other way. The sample as a whole holds a higher share of actives than the screen did.
# Experiment: qHTS Assay for Inhibitors of Hepatitis C Virus (HCV)
# Details: Huh7.5.1 HCVcc-Cre infection, luciferase reporter, 44 h; series mostly up to 41.8 µM; activity change, negative = inhibition: at the top concentration
# How it was run: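 Seed cells (1,000/well) for 4 h; treat with compound and infect with HCVcc-Cre, moi about 0.5. Incubate 44 h, then detect luciferase activity.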
# % is scaled to controls: 0 for no effect and ±100 for the full control effect; potency is read from the fitted curve at half-maximal effect.
Compound,"activity change, negative = inhibition",Potency
O=C1c2ccccc2C(=O)C1C(=O)C1CC1,0.357% (inactive),–
COc1ccc(C(=O)N2CCN(c3ncccn3)CC2)cc1S(=O)(=O)N1CCOCC1,0.727% (inactive),–
O=C(CC(O)(C(F)(F)F)C(F)(F)F)Nc1ccc(Cl)c(Cl)c1,–,5.01 µM (active)
CCCN(CC(=O)Nc1ccccc1C)C(=O)c1ccc(OCC(=O)N2CCOCC2)c(OCC)c1,-8.77% (inactive),–
CN1CCN(c2ccc(NC(=O)c3ccc4c(c3)OCCO4)cc2Cl)CC1,-11% (inactive),–
Cc1ccccc1-n1c(SCC(=O)NCc2cccs2)nnc1-c1ccncc1,-5.89% (inactive),–
NC(=O)c1ccsc1NC(=O)COC(=O)COc1ccc(C=O)cc1,-1.1% (inactive),–
O=C(CNS(=O)(=O)c1ccc2c(c1)OCCCO2)N1CCN(c2ccc(F)cc2)CC1,-5.91% (inactive),–
Cc1ccc2c(c1)C1CN(C)CCC1N2C(=S)Nc1ccc(Cl)cc1Cl (stereo not given),–,14.1 µM (active)
CN(C(=O)c1cccc(NC(=O)Cc2ccc(NC(=O)C3CCCN(C(=O)C4CCCC4)C3)cc2)c1)C1CCC1 (stereo not given),-26.3% [at 8.37 µM] (inactive),–
CCCC(CNC(=O)COC(=O)C1=NNC(=O)CC1)c1ccc(Cl)cc1Cl (stereo not given),2.1% (inactive),–
COc1ccc(/C=C/C(=O)OCC(=O)NC2CCCCCC2)cc1OC,-10.7% (inactive),–
O=c1[nH]c(CSc2ncc(-c3ccc(F)cc3)n2Cc2ccco2)nc2ccccc12,–,25.1 µM (active)
COc1cccc2sc(N(CCCN(C)C)C(=O)CCS(=O)(=O)c3ccccc3)nc12,17.2% (inactive),–
Cc1ccc(C(=O)Nc2nnc(-c3cccs3)s2)cc1C,9.59% (inactive),–
COc1ccc(CCNC(=O)c2ccc3c(c2)NC(=O)C(N2CCOCC2)S3)cc1OC (stereo not given),-4.67% (inactive),–
O=C(NNC(=O)c1cc(S(=O)(=O)N2CCCCC2)ccc1Cl)c1ccccc1O,-11.9% (inactive),–
CCOC(=O)c1c(NC(=S)NC)sc2c1CCCC2,-8.22% (inactive),–
C#CCOCCOCCOCCNc1nc(N2CCN(C(=O)CCCCCCCCCCNC(=O)[C@H](CCCCN)n3cc(C)nn3)CC2)nc(N2CCN(C(=O)CCCCCCCCCCNC(=O)[C@H](CO)n3cc(CCCSC)nn3)CC2)n1,12.2% (inactive),–
O=C(O)c1ccccc1N=N/C(=N/Nc1cc(S(=O)(=O)O)ccc1O)c1ccccc1,3.51% (inactive),–
CCC(=O)c1cc(F)ccc1OCC(=O)Nc1ccc2c(c1)OCCO2,-10.2% (inactive),–
COc1ccc(CCNC(=O)C(=O)NCC2OCCN2S(=O)(=O)c2cccs2)cc1OC (stereo not given),-16.4% (inactive),–
Oc1ccc2ccccc2c1N=Nc1nccs1,–,8.91 µM (active)
O=C(O)CCc1cccnc1,–,0.891 µM (active)
CN1CCN(S(=O)(=O)c2cccc(C(=O)N3CCc4ccccc43)c2)CC1,21% (inactive),–

Compound,"activity change, negative = inhibition",Potency
Cn1c(=O)cc(SCC(=O)N2CCCC2)c2cc(Cl)ccc21,–,10 µM (active)
Cc1c(CN2CC[C@@H](N3CCN(c4ccccn4)CC3)[C@H](O)C2)[nH]c2ccc(F)cc12,-28.5% (inactive),–
O=C(Nc1ccc(N2CCOCC2)cc1)c1ccc2c(c1)OCO2,-29.1% (inactive),–
CC(NC(=O)c1ccccc1)C(=O)OCC(=O)Nc1cccc(S(=O)(=O)N2CCCC2)c1 (stereo not given),11.6% (inactive),–
C/C(=N/Nc1nc(-c2ccccc2)c(CC(=O)O)s1)c1ccccc1,–,12.6 µM (active)
CCn1c(Cc2ccccc2)nnc1SCc1nc2ccccc2c(=O)[nH]1,1.37% (inactive),–
Cc1n[nH]c(=O)c2c(NC(=O)CSc3ccccc3F)oc(C)c12,-1.71% (inactive),–
Cc1ccc(S(=O)(=O)N2CCN(C(=O)COC(=O)/C=C/c3cccc(Cl)c3)CC2)c(C)c1,-24.1% (inactive),–
N#CCSc1nc2ccc(N3CCOCC3)cc2c(=O)n1CCc1ccccc1,–,10 µM (active)
CC(C)Cn1c(SCC(=O)Nc2ccc(Cl)cc2F)nc(O)cc1=O,30.9% (inactive),–
CCCNC(=O)c1ccc(Cl)c(Cl)c1,-15.3% (inactive),–
CCN(C(=O)CSc1ncnc2c1cnn2-c1ccccc1)C1CCS(=O)(=O)C1 (stereo not given),-22.6% (inactive),–
COc1ccc(-n2c(C)nc3c(cnn3-c3ccccc3)c2=O)cc1,–,11.2 µM (active)
S=c1ccc2ccccc2[nH]1,8.78% (inactive),–
Cc1ccc2nc(-c3ccccn3)cc(C(=O)Nc3ccc4c(c3)OCO4)c2c1,-30% (inactive),–
Cc1nc2sc(C(c3ccco3)N3CCOCC3)c(O)n2n1 (stereo not given),0.269% (inactive),–
Cc1ccc(N2CC(C(=O)Nc3cc(Cl)ccc3-n3cncn3)CC2=O)cc1 (stereo not given),8.85% (inactive),–
COc1ccc(NS(=O)(=O)c2ccc(Oc3c(C#N)cccc3C#N)cc2)cc1,–,17.8 µM (active)
COc1ccc(S(=O)(=O)N2CCCCC2)cc1NC(=O)c1cc([N+](=O)[O-])ccc1N1CCOCC1,–,7.94 µM (active)
O=C(NCc1ccccc1Cl)C1CCN(S(=O)(=O)N2CCOCC2)CC1,-1.58% (inactive),–
CC(CN1CCOCC1)c1ccccc1 (stereo not given),10.7% (inactive),–
O=C(OCCN1C(=O)c2ccccc2C1=O)[C@@H]1CC(O)CN1S(=O)(=O)c1ccccc1[N+](=O)[O-] (stereo not given in full),-3.9% (inactive),–
CCC1(C)Cc2c(sc3nc(SC)nc(N)c23)CO1 (stereo not given),-16.9% (inactive),–
CN(C)C(=O)COC(=O)c1cccc(S(=O)(=O)N2CC3(C)CC2CC(C)(C)C3)c1 (stereo not given),6.74% (inactive),–
COc1ccccc1OCc1nc2ccccc2s1,13.9% (inactive),–

Compound,"activity change, negative = inhibition",Potency
CC1CCCN(C(=O)Cn2c(=O)oc3cc(S(=O)(=O)N4CCCCC4C)ccc32)C1 (stereo not given),-7.12% (inactive),–
Cc1cccc(OCC(O)CN2CCN(CCN3C(=O)c4cccc5cccc(c45)C3=O)CC2)c1C (stereo not given),–,8.91 µM (active)
CCOc1ccc2nc(N(CCN(C)C)C(=O)c3ccc4ccccc4c3)sc2c1,-27.4% (inactive),–
CCCC(=O)NC(C)C(c1cccs1)N1CCN(c2ccccc2)CC1 (stereo not given),-14.3% (inactive),–
CCOc1cc(N2CCOCC2)c(OCC)cc1NC(=O)c1cc(C)nc2ccccc12,1.73% (inactive),–
COCCN(Cc1cc2cc3c(cc2nc1Cl)OCO3)C(=O)c1cccc(C)c1,–,12.6 µM (active)
CCOC(=O)C1=C(C)NC(=O)NC1c1ccccc1 (stereo not given),6.14% (inactive),–
N#Cc1ccccc1S(=O)(=O)N1CCN(C(=O)c2cc(-c3ccccc3)nn2-c2ccccc2)CC1,–,11.2 µM (active)
S=C(Nc1cccc(Cl)c1)Nc1ccc2cn[nH]c2c1,12.4% (inactive),–
Cc1ccc(Nc2nc(CSc3nnc(-c4ccncc4)n3-c3ccccc3C)cs2)cc1,–,10 µM (active)
Brc1ccccc1/C=N/Nc1nc2ccccc2o1,-26.3% (inactive),–
Cc1ccsc1C(=O)NNC(=O)COc1ccc(Br)cc1,19.3% (inactive),–
Cc1cccc(NC(=O)Nc2cccc(Oc3c(F)c(F)c(F)c(F)c3F)c2)c1,–,11.2 µM (active)
CN(Cc1ccc(CNC[C@H]2O[C@@H](n3cnc4c(N)ncnc43)[C@H](O)[C@@H]2O)o1)S(C)(=O)=O,35.2% (inactive),–
CN(CCc1ccccc1)C(=O)c1cccc(NC(=O)Cc2cccc(NC(=O)C3CCCN(C(=O)C4CCC4)C3)c2)c1 (stereo not given),–,10 µM (active)
CCCCCCCCCCOC(=O)Cn1c(COc2cccc(OC)c2)[n+](C)c2ccccc21,-14.4% (inactive),–
CCOC(=O)c1ccccc1OC(=O)Oc1ccccc1C(=O)OCC,-20.5% (inactive),–
Cc1ccc(Cc2cnc(NC(=O)/C(C#N)=C/c3ccc(-c4cccc([N+](=O)[O-])c4)o3)s2)cc1,-8.13% (inactive),–
CC(C)Cc1nnc(NC(=O)CCNC(=O)c2ccccc2Cl)s1,7.34% (inactive),–
COc1ccc(Br)cc1/C=N/Nc1ccc(S(=O)(=O)Nc2ccccc2C(=O)O)cc1[N+](=O)[O-],-16% (inactive),–
Cc1ccc(-n2c(SCC(=O)N3c4ccccc4Sc4ccccc43)nnc2-c2ccncc2)cc1,7.58% (inactive),–
CC(C)CC(N=C1NC(C)(C)Cc2ccccc21)C(=O)O (stereo not given),11% (inactive),–
Cc1ccc(C(=O)OCC(=O)N2CC(C)CC(C)C2)cc1S(=O)(=O)N1CCCCC1 (stereo not given),-4.66% (inactive),–
Cn1cccc1C(=O)OCC(=O)c1ccc(Br)s1,11% (inactive),–
CC(C)(C)c1ccc(S(=O)(=O)N2CCN(C(=O)c3ccc4c(c3)C(=O)N(Cc3ccncc3)C4=O)CC2)cc1,13.7% (inactive),–

Compound,"activity change, negative = inhibition",Potency
CC(NC(=O)c1cccc(S(=O)(=O)N2CCc3ccccc3C2)c1)c1ccco1 (stereo not given),16.5% (inactive),–
CC(C)(C)n1ncc2c(=O)n(Cc3ccc(Cl)cc3)cnc21,–,11.2 µM (active)
CCN(CC(=O)Nc1cc(Cl)ccc1C)C(=O)CN1C(=O)NC2(CCCC2)C1=O,14% (inactive),–
Cc1cccc(N2CCN(C(=O)c3cccc(S(=O)(=O)N4CCc5ccccc5C4)c3)CC2C)c1 (stereo not given),–,7.08 µM (active)
Cc1ccc(NS(=O)(=O)c2ccc3c(c2)n(C)c(=O)c(=O)n3C)c(C)c1,7.94% (inactive),–
O=c1oc2ccccc2c(=O)c2ccccc12,-4.58% (inactive),–
Cc1ccc(C)c(OCC(=O)N2CCN(C(=O)c3ccco3)CC2)c1,-2.2% (inactive),–
Cc1ccc(S(=O)(=O)N2CCCCC2)cc1C(=O)N1CCN(CCO)CC1,-5.13% (inactive),–
O=C(NCC1CCCCC1)NCC1CCCCC1,21.3% (inactive),–
N#Cc1c(-c2ccccc2)c(-c2ccccc2)n[nH]c1=O,10.3% (inactive),–
Cc1nc2ccc(N)nc2nc1C,25.2% (inactive),–
COC(=O)CNc1nc(Cl)nc(N2CCC(C)CC2)n1,7.19% (inactive),–
N#Cc1c(-c2ccccc2)nc(SCc2cccc(C(F)(F)F)c2)[nH]c1=O,-2.24% (inactive),–
CC1CCN(C(=O)COC(=O)CCC(=O)c2cccs2)CC1,-5.03% (inactive),–
CCCn1c(C)cc(/C=C(\C#N)C(=O)OCC(=O)N(C)c2c(N)n(Cc3ccccc3)c(=O)[nH]c2=O)c1C,-12.5% (inactive),–
O=C(NCC1CCCO1)c1ccc(S(=O)(=O)Nc2ccc(F)cc2)cc1 (stereo not given),–,inactive
O=C(NCCc1ccc(F)cc1)c1ccc(S(=O)(=O)N2CCCCC2)cc1,-27.2% (inactive),–
Oc1ccc(/C=N/Nc2ccc(C(F)(F)F)cn2)cc1O,–,3.55 µM (active)
Nc1nc(-c2ccccc2)cc(-c2ccccc2)n1,–,10 µM (active)
CN(CC(=O)NCCc1ccc(F)cc1)CC(=O)Nc1ccc(F)c(F)c1F,-17% (inactive),–
COc1ccc(S(=O)(=O)N2CCCCC2)cc1NC(=O)C1CC(=O)N(c2ccc3c(c2)OCCO3)C1 (stereo not given),-11.2% (inactive),–
CC(C)N(Cc1nnc(-c2ccc(Cl)cc2)o1)C(=O)C1=COCCO1,-0.237% [at 8.37 µM] (inactive),–
COc1ccc(C(=O)Nc2ccc(NC(=O)C(C)C)nc2)cc1,-18.4% (inactive),–
COc1ccc(NS(=O)(=O)c2ccc(C)c(C(=O)NCC(c3cccs3)N3CCOCC3)c2)cc1 (stereo not given),8.78% (inactive),–
COc1ccccc1N1CCN(C(=O)c2ccc(Cl)c(S(=O)(=O)N3CCCC3)c2)CC1,–,11.2 µM (active)
